Screening data: PubChem, The Scripps Research Institute Molecular Screening Center
TEAD-YAP inh: TEAD-YAP interaction inhibition | HEK-TIYL cells, TEAD-Gal4/YAP UAS-luciferase luminescence | 640,000 compounds, 1.4% hits | AID 1259422 | inhibition, % at 9.12 µM; in the data active = inhibition above about 32%
MITF primary: inhibitors of human MITF; O75030; AlphaScreen MITF homodimerization, bead proximity signal; inhibition, % at 2.6 µM; 650,000 compounds, 0.91% hits; AID 1259374; in the data active = inhibition above about 50%
GPR151 activ: activators of human GPR151; Q8TDV0; PathHunter beta-arrestin GPR151 cells, luminescence; activation, % at 11.2 µM; 650,000 compounds, 1% hits; AID 1508602; in the data active = activation above about 4.9%
Target sequence (Q8TDV0 whole entry, looked up): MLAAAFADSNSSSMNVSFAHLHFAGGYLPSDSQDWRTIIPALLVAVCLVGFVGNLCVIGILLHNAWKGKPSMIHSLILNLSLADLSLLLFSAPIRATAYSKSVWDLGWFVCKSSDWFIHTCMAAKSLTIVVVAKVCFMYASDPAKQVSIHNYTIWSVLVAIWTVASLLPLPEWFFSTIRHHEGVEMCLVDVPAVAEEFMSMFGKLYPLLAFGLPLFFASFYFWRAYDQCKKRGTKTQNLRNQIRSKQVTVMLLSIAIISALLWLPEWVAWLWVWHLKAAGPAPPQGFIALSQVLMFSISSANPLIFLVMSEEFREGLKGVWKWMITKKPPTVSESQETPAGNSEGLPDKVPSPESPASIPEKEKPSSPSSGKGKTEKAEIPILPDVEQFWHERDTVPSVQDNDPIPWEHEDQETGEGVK
FBW7 act: activators of human E3 ligase FBW7; normalized activity (activation), % at 26.1 µM; 650,000 compounds, 0.13% hits; AlphaScreen FBW7–phospho-cyclin E peptide binding, activator screen; AID 1259310; Q969H0; in the data active = normalized activity above about 1.9%;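 note: purified mutant Fbw7 with reduced substrate affinity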
Large screens that a line does not name were inactive. Hits are enriched below; roughly 3.4% of the tested compounds scored in any of these assays.

CCOC(=O)c1c(Cl)ccc2cnc(Nc3ccc(-n4cnc(N5CCOCC5)n4)cc3)nc12	TEAD-YAP inh 59
c1coc(-c2nnc(SCc3nc4ccccc4[nH]3)o2)c1	TEAD-YAP inh 44
Cn1cc(-c2ccc3cnc(Nc4ccc(-n5cnc(N6CCOCC6)n5)cc4)cc3c2)cn1	TEAD-YAP inh 83
COc1ccc(CN2CCN(S(=O)(=O)c3ccc(Cl)cc3)CC2)c(OC)c1OC	none
O=C(NC1CC1)c1ccc(-c2nc(NCCc3ccc(O)cc3)c3ncn(-c4ccccc4)c3n2)cc1	TEAD-YAP inh 56
Cc1ccc(NS(=O)(=O)c2cc(Br)cc3c2N(C(=O)C2CC2)CC3)cc1	TEAD-YAP inh 40
CN(C)c1ccc2c(c1)OC(N)=C(C#N)C2c1cccc(C(F)(F)F)c1 (stereo not drawn)	TEAD-YAP inh 56.5
Cc1nc(Nc2cccc3nsnc23)nc(Nc2cccc3nsnc23)c1[N+](=O)[O-]	none
CC(=O)c1cccc(Nc2nc(-c3ccc(C)cc3)nc3ccccc23)c1	none
CCOc1ccccc1-c1c2cc(O)c(=O)cc-2oc2cc(O)c(O)cc12	MITF primary 103.0
Cc1ccc(-n2nc3cc(C)c(N)cc3n2)cc1	TEAD-YAP inh 37
CC1CCCC(NC(=O)CSc2ncccc2C(=O)O)C1C (stereo not drawn)	none
Cc1nc2cccnc2n1C1CCN(C(=O)C(C)(C)C)CC1	none
Cc1cccc(Nc2nc(N3CCOCC3)c3ccccc3n2)c1	TEAD-YAP inh 38
COc1ccccc1NC(=O)c1ccc(SCC(=O)NCc2ccc(F)cc2)c([N+](=O)[O-])c1	none
COc1ccc(Br)cc1/C=N/NC(=O)CNc1ccccc1C	none
COCCCNc1nc2nonc2nc1N1CCN(C)C(c2ccccc2)C1 (stereo not drawn)	none
CC(=O)N(C1=C(N2CCCC2)C(=O)c2ccccc2C1=O)c1ccc(F)c(F)c1	none
COc1ccc(Nc2nc(C)cc(NCc3cccc(C(F)(F)F)c3)n2)cn1	FBW7 act 1.9
O=C(c1ccc(F)c(F)c1)N1CC(C(=O)N2CCN(c3ccccc3)CC2)C1	none
N/C(=N\N=C\c1cccc([N+](=O)[O-])c1)c1ccccn1	TEAD-YAP inh 43.4
CCN1CCc2c(sc(NC(C)=O)c2-c2nc3ccccc3s2)C1	TEAD-YAP inh 68.6
CC(=O)c1ccc(N2C(=O)/C(=C3/C(=O)N(C(C)=O)c4ccccc43)SC2=S)cc1	none
COc1ccc(C(=O)Nc2cc(Cl)ccc2O)cc1Cl	none
COc1ccc(-c2nc(Nc3ccc(N4CCOCC4)cc3)c3ncn(-c4ccsc4)c3n2)cn1	TEAD-YAP inh 45
Nc1ccc(-c2cc3ccccc3oc2=O)cc1	TEAD-YAP inh 70.2
C=CCNS(=O)(=O)c1cc(C(=O)Nc2ccc(Oc3ccccc3)cc2)ccc1F	TEAD-YAP inh 66.5
CC(=O)NCCC(=O)Nc1ccc(OC(F)(F)F)cc1	none
Nc1nc(Nc2ccccc2F)nc2ccccc12	TEAD-YAP inh 57
O=C(CSc1nnc(NC(=O)Cc2ccccc2)s1)NCC1CCCO1 (stereo not drawn)	none
O=S(=O)(NCc1cccs1)c1ccc(Cc2ccc(S(=O)(=O)NCc3cccs3)cc2)cc1	TEAD-YAP inh 33.6
Cc1ccc(NCC(=O)N2CC(=O)Nc3ccccc32)cc1	none
c1ccc2c(Nc3nc4ncnc(Nc5ccc(N6CCOCC6)cc5)c4[nH]3)nccc2c1	TEAD-YAP inh 40.5
Cn1c(SCC(=O)NCc2ccccc2)nnc1-c1ccco1	none
Cc1ccc2nc(-c3cc(Cl)c(N)c(Cl)c3)sc2c1	none
COc1ccc(OC)c(C(=O)CSc2ncn[nH]2)c1	none
COc1ccccc1C(=O)Nc1ccc2nc(SCC(=O)N3CCc4ccccc43)sc2c1	none
CCOc1ccc(-c2cc(=O)c3ccc(NC(=O)c4ccccc4)cc3o2)cc1	none
Cn1c(=O)cc(NCc2ccncc2)n(Cc2ccc(F)cc2F)c1=O	none
Cc1c(/C=C/c2nc3ccccc3s2)cc(C#N)n1C	TEAD-YAP inh 73
CCNC(=O)N1CCN(Cc2ccccc2)CC1C(=O)NCc1ccccc1 (stereo not drawn)	none
O=C(/C=C/c1ccc(F)cc1)Nc1cc([N+](=O)[O-])ccc1F	TEAD-YAP inh 53
CCCC1=NN(c2nc3ccccc3s2)C(=O)/C1=C(\C)N1CCOCC1	none
O=C(N/N=C/c1cc(I)ccc1O)c1cc(-c2ccccc2)n[nH]1	none
Cc1cccc(OCC(=O)Nc2sc3c(c2C(N)=O)CCCC3)c1	TEAD-YAP inh 53
CC(C)CC(=O)Nc1ccc(S(=O)(=O)N2CCC(c3nc4ccccc4[nH]3)CC2)cc1	TEAD-YAP inh 34
COc1ccc(/C=C2\SC(=Nc3cc(C)cc(C)c3)NC2=O)c(OC)c1	TEAD-YAP inh 57
COc1ccc(O)c(/C=N/NC(=O)c2ccncc2)c1	none
Cc1ccc(-c2ncn(-c3ccc(Nc4nccc(-c5ccc(N)nc5)n4)cc3)n2)cn1	TEAD-YAP inh 41.2, FBW7 act 5.4
CCOC(=O)c1c(NC(=O)/C(C#N)=C/c2cccnc2)sc2c1CCCC2	none
CCC(=O)Nc1sc2c(c1-c1nc3ccccc3s1)CCN(CC)C2	TEAD-YAP inh 54.3
Cc1cccc(N2C(=O)NC(=O)/C(=C\c3cccc(O)c3)C2=O)c1	none
N#CC1=C(N)Oc2ccc3ccccc3c2C1c1ccccc1F (stereo not drawn)	TEAD-YAP inh 52
CCN1/C(=C/c2ccc3ccccc3[n+]2CC)Sc2ccc(C)cc21	TEAD-YAP inh 79
C=CCN1C(=O)S/C(=C/c2c(F)cccc2Cl)C1=O	none
O=C1NN(c2ccc(I)cc2)C(=O)/C1=C\c1ccccc1O	MITF primary 54
NC(=O)c1ccc(-c2nc(NCCc3ccc(O)cc3)c3ncn(C4CCCCC4)c3n2)cc1	TEAD-YAP inh 44
COc1ccc(-c2nc3ccc(C(=O)NC4CCCCCCC4)cc3nc2-c2ccc(OC)cc2)cc1	none
COc1ccc(C2CC(c3c(-c4ccccc4)c4cc(Br)ccc4[nH]c3=O)=NN2C(=O)c2ccc(Cl)cc2)cc1 (stereo not drawn)	none
COc1ccccc1N1CCN(Cc2cc(Cl)c(O)c3ncccc23)CC1	TEAD-YAP inh 82, MITF primary 74
c1ccc(Nc2nc(-c3ccc(N4CCOCC4)nc3)nc3c2ncn3-c2ccsc2)cc1	none
Cc1ccc(OCC(=O)NCc2nc(-c3ccccc3)no2)c(C)c1	none
CCOc1cc(=O)[nH]c2ccc(OC)cc12	none
Nc1c(-c2nc(-c3ccc(Cl)cc3)no2)nnn1-c1cccc(F)c1	none
O=C(Nc1cccc(Cl)c1N1CCN(CCc2ccccc2)CC1)c1ccc(Br)o1	GPR151 activ 23
CC(C)c1ccc(C(Nc2ccccn2)c2ccc3cccnc3c2O)cc1 (stereo not drawn)	TEAD-YAP inh 62.9
Cc1cn2c(=O)c(C(=O)N3CCCC3)cnc2s1	none
COc1ccc(CCNc2nc(Nc3ccc4ncccc4c3)ncc2C)cc1	TEAD-YAP inh 33
COc1ccc(OCc2nc3c4cc(OC)c(OC)cc4nc(=S)n3[nH]2)cc1	none
O=C(Nc1cccc([N+](=O)[O-])c1)/C(=C\c1ccc2c(c1)OCO2)NC(=O)c1ccccc1Cl	none
COc1cc(S(=O)(=O)N(Cc2ccccc2F)C2CCCC2)ccc1-n1cnnn1	TEAD-YAP inh 66.6
CC1C(=O)C(=O)/C(=C\c2ccccc2)C1=O (stereo not drawn)	MITF primary 82
Cc1ccc(C(=O)CSc2nc3nc(C)cc(C)c3c(=O)[nH]2)cc1	none
Cc1ccc(-c2c3cc(O)c(=O)cc-3oc3cc(O)c(O)cc23)cc1	MITF primary 102.2
